Source: the supplement of paper PMC4709259
± gives the standard deviation.

Experiments:
Jurkat [1] = test: mean cell size (FSC-A) relative to DMSO control (fraction of control); higher = larger cells; conditions: 48 h
Method in brief: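 Jurkat cells at 600 cells/µl were incubated for 1 h and then treated for 48h with the Enzo Screen-Well FDA Approved Drug Library v2.0 at 25µM, with DMSO at 0.9% (v/v) final. Compounds that reduced counts below 20% of controls were retested in 10-fold dilutions down to 25nM. Cell count and mean cell size, taken as forward scatter area, were measured by flow cytometry relative to solvent-only controls. Each plate carried 6-12 controls, and values are means of 3 biological replicates.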

Jurkat [2] = test: cell count relative to DMSO control (fraction of control); higher = more cells (less growth inhibition); conditions: 48 h

SMILES | mean cell size (Jurkat [1]) | cell count (Jurkat [2])
CNC[C@H](O)c1cccc(O)c1 [Phenylephrine] (concentration: 25 µM) | 0.999 ± 0.036 | 0.873 ± 0.15
CCC1(C)CC(=O)NC1=O (configuration not stated) [Ethosuximide] (concentration: 25 µM) | 1.05 ± 0.025 | 1.08 ± 0.074
CO/N=C(\C(=O)N[C@@H]1C(=O)N2C(C(=O)OC(C)OC(C)=O)=C(COC(N)=O)CS[C@H]12)c1ccco1 (some centres not stated) [Cefuroxime Axetil] (concentration: 25 µM) | 0.99 ± 0.028 | 0.895 ± 0.057
CC1Cc2ccccc2N1NC(=O)c1ccc(Cl)c(S(N)(=O)=O)c1 (configuration not stated) [Indapamide] (concentration: 25 µM) | 0.978 ± 0.023 | 0.497 ± 0.11
CC[C@H](C)[C@H](N)C1=N[C@H](C(=O)N[C@@H](CC(C)C)C(=O)N[C@H](CCC(=O)O)C(=O)N[C@H](C(=O)N[C@H]2CCCCNC(=O)[C@H](CC(N)=O)NC(=O)[C@@H](CC(=O)O)NC(=O)[C@H](Cc3cnc[nH]3)NC(=O)[C@@H](Cc3ccccc3)NC(=O)[C@H]([C@@H](C)CC)NC(=O)[C@@H](CCCN)NC2=O)[C@@H](C)CC)CS1 [Bacitracin] (concentration: 25 µM) | 0.977 ± 0.038 | 0.476 ± 0.09
CC1(C)S[C@@H]2[C@H](NC(=O)[C@H](N)c3ccccc3)C(=O)N2[C@H]1C(=O)O [Ampicillin Trihydrate] (concentration: 25 µM) | 0.849 ± 0.05 | 1.17 ± 0.068
